Shown is part of a subset that was picked to be rich in hits.
IL1B secr inh – inflammasome signaling inhibition, IL-1 beta readout. THP-1 LPS/ATP IL-1B secretion, AlphaLISA, 16 h; stronger effect = lower value. activity change, % at 57.5 µM. 360,000 compounds, 4.7% hits. AID 743279; in the data active = activity change below about -50%; inconclusive = mostly about -30% to -49%
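THP-1 cells pretreated 1 hr with compounds (up to 57.5 uM final), then stimulated with LPS (250 ng/mL final) plus ATP (1.25 mM final); secreted IL-1B measured by AlphaLISA after 16 hr, decreased signal indicating inhibition.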
HT1080 IDH1KD tx – HT-1080 IDH1 knockdown cell toxicity (counter line). HT-1080 IDH1 knockdown viability, ATP luminescence, 48 h. Potency, µM (highest dose often 46.1 µM), for the others: top-dose activity, negative = toxicity, actives largely listed as cytotoxic. 360,000 compounds, 2% hits;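 note: potency is the fitted concentration of half-maximal effect; 0% = DMSO wells and -100% = cell-free medium wells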
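HT-1080-IDH1KD cells (IDH1 knocked down), 750/well in RPMI with 5% FBS, treated with compound 48 h at 37 degrees C. Viability by CellTiter-Glo luminescence, normalised to DMSO and no-cell wells; concentration-response curves classed.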
HT1080-NT tox – kills 2HG-producing HT-1080-NT fibrosarcoma cells; HT-1080-NT fibrosarcoma viability, CellTiter-Glo ATP luminescence, 48 h; Potency, µM (top dose mostly 46.1 µM), inactives show at the top dose activity, negative = less viability, most hits filed as cytotoxic; 360,000 compounds, 1.6% hits; AID 686970;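 note: NT is the 2HG producing partner of a matched IDH1 knockdown line; potency is the fitted concentration of half-maximal effect; 0% = DMSO-treated cells and -100% = media-only wells without cells; nearly all actives have a fitted effect of over 55% in size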
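Viability of the 2HG-overproducing fibrosarcoma line after 48 hours of compound exposure at 37 degrees C was determined by luminescence with CellTiter-Glo, and concentration-effect curves were then fitted and categorized.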
12-LOX inh – ALOX12 (human) lipoxygenase inhibition | P18054 | purified 12hLO, xylenol orange hydroperoxide absorbance | Potency, µM (titrated, usually from 108 µM), without a hit: at the highest dose activity change, negative = inhibition, most hits filed as inhibitors | 580,000 compounds, 1.1% hits | AID 1671190; note: potency is the fitted concentration of half-maximal effect
Target sequence (P18054 whole entry, looked up): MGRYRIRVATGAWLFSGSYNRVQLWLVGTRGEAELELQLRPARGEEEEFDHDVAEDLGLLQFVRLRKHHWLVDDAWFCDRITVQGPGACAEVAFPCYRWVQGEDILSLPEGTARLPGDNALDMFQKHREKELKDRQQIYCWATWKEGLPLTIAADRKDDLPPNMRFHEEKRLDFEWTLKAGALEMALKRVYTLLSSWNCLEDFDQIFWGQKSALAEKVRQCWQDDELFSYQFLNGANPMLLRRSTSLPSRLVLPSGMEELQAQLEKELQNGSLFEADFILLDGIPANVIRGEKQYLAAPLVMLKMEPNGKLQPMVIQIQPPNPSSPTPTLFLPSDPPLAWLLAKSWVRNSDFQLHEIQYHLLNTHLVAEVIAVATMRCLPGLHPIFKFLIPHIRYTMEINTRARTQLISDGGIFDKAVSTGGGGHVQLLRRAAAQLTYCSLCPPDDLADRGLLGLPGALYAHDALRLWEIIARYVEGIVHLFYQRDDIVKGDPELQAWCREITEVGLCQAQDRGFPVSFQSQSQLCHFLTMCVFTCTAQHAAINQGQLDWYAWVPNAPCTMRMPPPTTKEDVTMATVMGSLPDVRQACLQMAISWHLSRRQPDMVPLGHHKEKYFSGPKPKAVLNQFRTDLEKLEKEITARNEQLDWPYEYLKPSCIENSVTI
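Purified human 12hLO (150 nM final) in 25 mM Hepes, 0.01% Triton X-100, pH 7.0 was preincubated 15 min at room temperature with compound. Then 40 uM arachidonic acid was added, 30 min. Hydroperoxide was read by Fe-XO absorbance ratio 573/405 nm.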
TDP1 cell CPT – DT40-hTDP1 cell growth loss with CPT. 420,000 compounds, 12% hits. AID 686979. Potency, µM (doses to about 46.2 µM), for inactives: at the highest dose activity change, negative = growth inhibition, most hits filed as inhibitors. chicken DT40 Tdp1-/-;hTDP1 cells + 20 nM CPT, ATP luminescence, 48 h; note: potency is the fitted concentration of half-maximal effect; nearly all actives have a fitted effect of over 55% in size
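Chicken DT40 Tdp1-/- cells stably complemented with human TDP1 were seeded at 400 cells/well in medium containing 20 nM camptothecin, exposed to pin-transferred compounds, and grown at 37 °C for at least 48 hr. Viability was read as ATP luminescence.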
TDP1 cell noCPT – qHTS for Inhibitors of human tyrosyl-DNA phosphodiesterase 1 (TDP1): qHTS in cells in absence of CPT; DT40 Tdp1-/- hTDP1 cells, no CPT, ATP luminescence, 48 h; Potency, µM (series often up to 46.2 µM), for inactives: at the top dose activity change, negative = growth inhibition, most hits filed as inhibitors; 420,000 compounds, 15% hits; AID 686978, 2013; note: potency is the fitted concentration of half-maximal effect; nearly all actives have a fitted effect of over 55% in size
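Growth of hTDP1-complemented DT40 Tdp1-knockout cells is measured by ATP luminescence after at least 48 hr compound exposure at 37 °C, with DMSO substituting for the 20 nM CPT used in the parallel screen.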
Active calls of the source: *; ? = inconclusive; / = not tested or not shown; [ ] = remark or other dose. Unless noted, calls come from the whole dose curve; as a rule, active = well fitted curve in the direction sought with a large enough effect; inconclusive = small, poorly fitted or top-dose-only effect, or another doubt; inactive = no such curve, though single readings can be large; an effect the other way counts as inactive or inconclusive. Unless noted, % is set by controls: 0 for no effect and ±100 for the full control effect.

SMILES	IL1B secr inh	HT1080 IDH1KD tx	HT1080-NT tox	12-LOX inh	TDP1 cell CPT	TDP1 cell noCPT
O=C(Nc1cccc(Cl)c1)C(Cc1ccccc1)n1cccc1 (configuration not stated)	/	/	/	0.0%	23.1µM*	18.4µM*
CCOCCCNC(=O)/C(C#N)=C/c1cc(OC)c(O)c([N+](=O)[O-])c1	0.0	4.61µM*	6.51µM*	-15.5%	3.66µM*	2.91µM*
CN(Cc1ccco1)C(=O)c1n[nH]c(=O)c2ccccc12	/	/	/	11.8%	/	/
Cc1nc(C(F)(F)F)ccc1C(=O)N1CCC1(C)C(=O)Nc1ccc2c(c1)OCO2 (configuration not stated)	-18.5	1.7%	2.6%	-11.8%	-27.2%	?
O=C(NC(=S)NNC(=O)c1ccccc1O)c1ccccc1	47.2	-25.3%	?	0.0%	?	29.1µM*
CC(C)NC(=O)C(=O)Nc1ccc2c(c1)N(C)C(=O)CO2	/	/	/	22.0%	/	/
CC1=C(C(=O)N2CCOCC2)CC(CC(=O)NCc2cccs2)C(=O)N1Cc1ccc(C(C)(C)C)cc1 (configuration not stated)	22.3	0.6%	-2.1%	-14.7%	14.6µM*	?
Cc1ccc(NC(=O)C(OC(=O)c2ccc(NC(N)=O)cc2)c2ccccc2)cc1Cl (configuration not stated)	-53.0*	?	?	-26.7%	?	?
COc1ccccc1Cc1c(-c2ccco2)nc2ccc(C)cn12	?	?	?	?	8.2µM*	8.2µM*
C=CCN1CCc2c(cc(O)c(O)c2Br)[C@@H](c2ccccc2)C1	105.7	?	?	?	?	7.31µM*
COc1cc2ccc(=O)oc2c(O[C@@H]2O[C@H](CO)[C@@H](O)[C@H](O)[C@H]2O)c1O	3.4	9.9%	17.7%	2.9%	10.3%	8.5%
Cn1c(C(=O)NCc2ccccn2)cc2c(=O)n(C)c3ccccc3c21	-27.6	-5.4%	3.5%	403.6%	0.581µM*	?
CCOC(=O)Cc1ccc(NC(=O)Nc2ccc(OCc3cc(=O)n4ccccc4n3)cc2)cc1	/	/	/	7.4%	/	/
Cc1cc(Nc2cccc(C(F)(F)F)c2)nc2ccc(NC(=O)Cc3ccc(Cl)cc3)cc12	/	/	/	-7.7%	?	23.1µM*
O=C(COC(=O)c1nc(Cl)ccc1Cl)c1ccc[nH]1	8.1	13.9%	15.3%	-1.8%	1.8%	-12.4%
COc1cc2c(cc1OC)CN(C(=O)c1cccc(S(=O)(=O)N(C)C)c1)CC2	10.3	6.2%	0.2%	0.4%	-10.2%	-0.2%
O=C(Cc1cccs1)Nc1nc(-c2ccc(F)c(F)c2)cs1	/	-5.8%	-6.8%	?	8.2µM*	1.46µM*
COc1ccc(N2CC3=C(C2=O)C(c2ccc(Br)cc2)NC(=O)N3C)cc1 (configuration not stated)	/	/	/	-8.9%	-6.7%	-29.5%
COc1ccc(S(=O)(=O)N2CCc3ccccc32)cc1C(=O)NCc1ccco1	-4.6	1.3%	-21.5%	-14.6%	2.6%	?
CCOc1ccc(C2Nc3c(C)cccc3-c3cc(C)nn32)cc1 (configuration not stated)	/	/	/	-11.0%	20.6µM*	?
CCc1c(C)sc(NC(=O)c2c(F)cccc2F)c1C#N	/	/	/	-7.1%	/	/
CCOc1ccc(S(=O)(=O)Nc2cnc3ccccc3c2)cc1	32.6	-12.9%	?	-8.9%	18.4µM*	18.4µM*
COc1cccc(-c2sc3ccc(OC)cc3c2C#CC(C)(C)O)c1	-87.5*	-24.1%	-19.0%	-18.4%	23.1µM*	18.4µM*
COc1ccc(CNC(=S)N/N=C/c2ccc(O)c(OC)c2)cc1	5.5	?	-4.0%	31.6µM*	-8.2%	-21.4%
C=CCc1cccc(OC)c1OCCOCCNCCO	-10.8	12.2%	9.9%	2.24µM*	-26.6%	-14.6%
SMILES	IL1B secr inh	HT1080 IDH1KD tx	HT1080-NT tox	12-LOX inh	TDP1 cell CPT	TDP1 cell noCPT
COc1cccc(NC(=O)C(NC2CCCC2)c2ccccc2)c1 (configuration not stated)	13.0	-11.1%	-12.0%	96.8%	?	?
CS(=O)(=O)N1CC2(CCN(C3CCCCC3)CC2)Cc2ccccc21	/	/	/	0.4%[6.33 µM]	/	/
Cc1ccc2c(=O)c3cccc(CC(=O)O)c3oc2c1C	/	/	/	-21.0%[57.4 µM]	/	/
CSc1ccc(NC(=O)C2(C)CCN2C(=O)c2ccccc2CCc2ccccc2)cc1 (configuration not stated)	-7.1	-9.3%	0.7%	-6.1%	?	?
Cc1ccc(-n2ccnc(SCC(=O)NCCc3ccccc3)c2=O)cc1F	-25.1	12.3%	17.3%	?	?	14.6µM*
CCOC(=O)N1CCN(C(=O)c2ccc(S(=O)(=O)Nc3ccccc3)cc2)CC1	36.5	-5.9%	-1.1%	18.6%	11.6µM*	?
Cc1ccc(OCCCNC2CCCC2)cc1	-10.9	-8.7%	-13.0%	-18.1%	-16.2%	-20.7%
COc1ccccc1C1c2[nH]c3ccccc3c2CCN1Cc1cnc(C)s1 (configuration not stated)	5.7	0.0%	-0.4%	8.2%	?	18.4µM*
Cc1cccc(NS(=O)(=O)c2cccc(C(=O)N3CCN(c4ccccn4)CC3)c2)c1	2.4	-10.9%	0.9%	-1.9%	-29.8%	-28.0%
COc1cccc(N=c2oc3ccc(OC)cc3cc2-c2nc3ccccc3[nH]2)c1	59.9	?	-21.4%	6.6%	?	?
COC(=O)[C@@]12CCCN1[C@H](c1ccc(-c3ccc(OC)cc3)c(OC)c1)[C@H]1C(=O)N(C)C(=O)[C@H]12	-0.7	9.8%	0.0%	?	?	?
CC(=O)NC(c1cc(Cl)c2ccccc2c1O)C(C)C (configuration not stated)	/	/	/	-3.5%	/	/
COc1ccc(/C(C#N)=C/c2ccc(OCCOc3ccccc3)cc2)cc1OC	/	/	/	4.6%	/	/
CCOC(=O)CN1C(c2ccc(O)cc2)Nc2ccc(Br)cc2C1c1ccccc1 (configuration not stated)	-101.5*	?	16.4µM*	-13.4%	14.6µM*	?
Cc1c(NC(=O)/C(C#N)=C/c2ccc(-c3ccccc3Cl)o2)c(=O)n(-c2ccccc2)n1C	-73.0*	-4.3%	-5.0%	-20.0%	?	29.1µM*
COc1ccc(-c2ccccc2NC(=O)C2CCCN(C3CCOCC3)C2)cc1 (configuration not stated)	/	/	/	-9.7%	/	/
COc1ccc(CNC(=O)C2Cc3c(-c4ccc5c(c4)OCO5)ccnc3O2)cc1OC (configuration not stated)	-4.6	?	?	-2.8%	18.4µM*	11.6µM*

Source: PubChem
